Compound activity from PubChem.
M1 ag = activates the M1 muscarinic receptor | B-score at 10 µM | 3% of 64,000 active | AID 626 | CHO-M1 cells, Fluo-4 calcium fluorescence, agonist mode; stronger effect = higher value;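 active = fluorescence rise, raw or as B-score row- and column-corrected plate score, outside the 99.7% band of its plate's samples, either direction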
Her2 expr inh = Her2 kinase expression inhibition | P04626 | SKBR-3 HER2 protein level, AlphaScreen, 18-24 h; stronger effect = lower value | HER2 level % of control, % at 10 µM | 0.69% of 65,000 active | AID 645;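 active = HER2 level under 5% of the carrier-only control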;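 note: 100% = DMSO carrier and 0% = 500 nM PU-H71 HSP90 inhibitor; lower value means stronger loss of Her2 protein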
PLAP act = human PLAP activation; activation fold at 20 µM; purified PLAP enzyme, luminescent substrate read-out; stronger effect = higher value; 1.2% of 96,000 active; P05187; in the data active = activation fold above about 2
Cav3 T inh = blocks human Cav3.2 T-type calcium channel | O95180 | Cav3.2-expressing cells, Fluo-4 calcium fluorescence FDSS; stronger effect = lower value | B-score at 10 µM | 4% of 100,000 active;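 active = single-dose well whose peak fluorescence ratio is a statistical outlier from its plate by either plate-standardised score or position-corrected B-score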
M1 antagonist = antagonists of rat M1 muscarinic receptor; 3.4% of 64,000 active; AID 628; B-score at 10 µM; CHO-M1 cells, Fluo-4 calcium, ACh EC80 antagonist mode; stronger effect = lower value;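 active = calcium fluorescence response, raw or row-and-column corrected B-score, differing from the plate sample mean either way at a set confidence level, mostly lower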
Starred values were filed as active, the others as inactive; / = no result given. Shown are actives, neighbours in structure and some others; about 7.9% of the full set was active somewhere.

SMILES	M1 ag	Her2 expr inh	PLAP act	Cav3 T inh	M1 antagonist
O=C(c1cccc(Br)c1)N1CCN(C(=O)N2CCOCC2)CC1	/	/	/	0.86	/
Cc1cc(C)c(S(C)(=O)=O)c(Oc2ccc(C(C)(C)C)cc2)n1	/	/	1.1	/	/
O=C(c1ccc(Cn2c(=O)[nH]c3ccccc3c2=O)cc1)N1CCN(c2ccccc2)CC1	-2.4	48	1	/	0.11
Cc1cccc(NC(=O)CSc2nnc(-c3ccc(S(=O)(=O)N4CCCC4)cc3)o2)c1	-1.4	67	2.1*	-0.45	-0.64
Cc1ccccc1N(CC(=O)N/N=C/c1cc(C)n(-c2ccccc2C)c1C)S(C)(=O)=O	/	/	1.9	-9.8*	/
Cc1ccc(-c2csc3ncnc(Sc4nnc(CN5CCCCCC5=O)o4)c23)cc1	0.17	-25*	1.3	-6.7*	0.3
CC1(C)Cc2c(sc3c2c2ncnn2c2nnc(SCC(=O)NCc4ccco4)n32)CO1	0.42	96	1	2.6	-1.2
O=C(Cn1nc(C(F)F)cc1C(F)F)NNC(=S)Nc1ccc(Cl)cc1	/	/	2*	-1.1	/
Cn1c(-c2nnn(-c3ccc(F)cc3)n2)cc2ccccc21	/	/	/	-0.0073	/
Oc1c(Br)cc(Br)cc1/C=N/c1nc2c(s1)CCCC2	/	/	/	-5.3*	/
Cc1ccc(NC(=O)C2C3/C=C\CCCCC32)cc1C (centres undefined)	/	/	1	1.3	/
CCOc1ccc(NC2c3ccccc3C(=O)N2Cc2ccco2)cc1 (centres undefined)	0.13	96	1.2	-4.7*	-0.17
CCC(C)(C)n1nnnc1CN(Cc1cccs1)Cc1cc2cc(OC)ccc2[nH]c1=O	3.7*	55	1.4	-0.8	-1
COc1ccc(CCNC(=O)CSc2cn(Cc3cccc(C)c3)c3ccccc23)cc1OC	/	/	/	-4.3*	/
Cc1ccc2cc(C)c3nnc(SCC(=O)Nc4nc5c(s4)CCCC5)n3c2c1C	/	/	1.4	-5.3*	/
CCn1nccc1C(=O)Nc1cc(Cl)cc(Cl)c1	/	/	/	-3.8*	/
Cn1c(=O)n(C)c2cc(NS(=O)(=O)c3ccc4c(c3)CCCC4)ccc21	0.26	121	1.1	0.14	-1.6
CCC(C)OC(=O)C1=C(C)NC2=C(C(=O)C(C(=O)OC)C(C)C2)C1c1ccc(N(C)C)cc1 (centres undefined)	-0.41	/	1.3	-2.3	1.2
CCOC(=O)C1=C(C)N(CCCC(=O)O)C(=O)NC1C(CC)CC (centres undefined)	/	/	/	0.33	/
CC(CC(C)C(=O)Nc1ccccc1C(C)(C)C)C(=O)O (centres undefined)	/	/	/	0.017	/
Cc1nn(CCc2n[nH]c(=S)n2-c2cccc(Cl)c2)c(C)c1[N+](=O)[O-]	/	/	2.2*	1.2	/
C/C(N)=C(/C#N)C(=O)COC(=O)c1ccc(C)c(S(=O)(=O)N2CCCCC2)c1	/	/	1.3	-0.44	/
CCOc1cc(/C=N/NC(=O)CNc2cccc(C)c2)ccc1OC(=O)c1ccccc1	/	/	1	-3.9*	/
C#CCn1c(S(=O)(=O)Cc2ccccc2Cl)nc(-c2ccccc2)c1-c1ccccc1	/	/	1.1	-7.2*	/
COC(=O)/C=C/S(=O)(=O)c1ccc(NC(C)=O)cc1	-0.2	-20*	0.9	1.2	0.71
SMILES	M1 ag	Her2 expr inh	PLAP act	Cav3 T inh	M1 antagonist
O=c1cccc(-c2ccccc2)[nH]1	0.23	-26*	1	-0.15	0.46
O=C(COc1ccc(-c2nnc(N3CCCCC3)c3ccccc23)cc1)N1CCCCC1	0.54	93	/	-3.5	-1
CC(C)C(=O)NCCc1nc2ccccc2n1CCCOc1ccc(Cl)cc1	/	/	1.6	-5.6*	/
CC(NC(=O)c1ccccc1)C(=O)NC1=NCCS1 (centres undefined)	1.5	/	0.8	0.17	0.27
O=C(CSc1nnc(Cc2cccs2)n1Cc1ccco1)Nc1cc(Cl)cc(Cl)c1	-0.58	73	1	-4.3*	0.17
Fc1cccc(Cn2cc(C(=S)N3CCCCC3)c3ccccc32)c1	/	/	0.8	-4.9*	/
CCOC(=O)c1nnn(-c2nc(OC)nc(N3CCCCC3)n2)c1-c1ccccc1	/	/	1.4	-6.1*	/
CCOC(=O)c1c(C)oc2c1cc(O)c1ccccc12	0.59	83	1	0.48	0.11
COC(=O)c1cc(OC)cc(O)c1C(=O)c1c(O)cc(C)cc1O	/	/	/	0.36	/
CCC(C)N1CC23C=CC(O2)C(C(=O)OCc2ccccc2)C3C1=O (centres undefined)	0.73	106	0.9	0.55	1.4
O=C(c1nc2n(n1)C(c1ccc(Cl)cc1)C=C(c1ccccc1)N2)N1CCOCC1 (centres undefined)	46*	100	1.6	/	0.033
Cn1c(C(=O)N2CCc3ccccc32)cc2c(=O)n3ccccc3nc21	-1.3	103	/	/	-0.99
Cc1cc(C(=O)COc2cccc(-n3cnnn3)c2)c(C)n1-c1ccccc1	1.2	164	1.2	-0.75	-0.59
O=C(COC(=O)CCC(=O)c1ccc2c(c1)OCCO2)NCc1ccc2c(c1)OCO2	1.9	95	0.8	0.77	-0.00022
CCC(CC)C(=O)NCCc1cc2cc(C)c(C)cc2[nH]c1=O	0.48	96	0.9	/	1
Cc1ccc(C2=CC(c3ccccc3)n3ncnc3N2)cc1 (centres undefined)	/	/	/	-0.74	/
O=S(=O)(Nc1ccc2c(c1)CCC2)c1cccs1	0.25	-26*	1	-5.6*	-0.9
Cc1ccc(Cn2nnc(C(=O)Nc3cc(C)ccc3C)c2N)cc1	0.064	67	/	-0.057	1.8*
COc1cc(C2C(C#N)=C(N)OC3=C2C(=O)CCC3)c([N+](=O)[O-])cc1OC (centres undefined)	/	/	1.1	-3.6	/
O/N=C/c1cc(Br)ccc1OCc1ccc(F)cc1	/	/	/	-4.6*	/
Cc1cccc(NC(=O)C2(c3ccccc3)CC2(Cl)Cl)c1 (centres undefined)	/	/	1	-8*	/
COC(=O)C1N[C@@H]([C@@H](NC(=O)COc2ccccc2)C(=O)NCc2ccc(OC)cc2)SC1(C)C (some centres undefined)	/	/	/	0.71	/
Cc1ccccc1OCCCC(=O)Nc1nccs1	-0.43	-20*	0.9	-0.66	0.94
OC(CN1CCN(c2cccc(C(F)(F)F)c2)CC1)c1c[nH]c2ccccc12 (centres undefined)	0.62	-22*	1.1	-2.3	0.047
CCCOC(=O)C1=C(C)NC2=C(C(=O)C(C(=O)OC)C(C)C2)C1c1ccc(N(CC)CC)cc1 (centres undefined)	2.2	/	/	-7.3*	1
Cc1nn(Cc2c(F)c(F)c(F)c(F)c2F)c(C)c1NC(=O)c1cccc(COc2ccc(Cl)cc2)c1	/	/	1	-5.3*	/
CCN(CC)C(=O)c1sc(NC(=O)c2ccc(C)c([N+](=O)[O-])c2)c(C#N)c1C	/	/	1.2	/	/
O=c1[nH]c(=O)n(Cc2ccccc2)c2c1CCC2	0.02	116	1	0.072	-0.037
